12 compounds from PubChem BioAssay (NCI) can be followed below.

Where “and” joins values, the source holds several entries; their conditions need not be identical. Equal entries are not always repeated. About 83,000 compounds went through this panel and 20% of them were active in at least one assay; those are over-represented in the sample as a whole.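 Results are percent growth after 48 hours of single-concentration exposure. 100 means growth as in untreated cells, lower positive values show inhibition; negative values down to -100 show cell death.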 Calls of active or inactive are those of the source. The calls were made as follows: active = growth percent below 10; inactive = the rest.

This assay has as its system MDA-MB-468 breast. In words: NCI-60 one-dose screen, 48 h (100 = growth as untreated, 0 = no growth, -100 = all killed). Conditions: 10 µM unless noted.
Consider `O=P(O)(O)OC1C(OP(=O)(O)O)C(OP(=O)(O)O)C(OP(=O)(O)O)C(OP(=O)(O)O)C1OP(=O)(O)O.[Cu+2]` (configuration not stated), for which the growth was 85.8% (inactive).

Consider `C=C(C)C(=O)O[C@H]1C[C@@]2(C)OC(=CC2=O)/C(C)=C\[C@H]2OC(=O)C(=C)[C@H]12`, for which the growth is -52.5% (active).

Regarding `COc1ccc(-c2nc3sc4c(c3c(=O)[nH]2)CCCC4)c2ccccc12`, the growth is 25% (inactive).

Regarding `CC(=O)Oc1ccc(OC(C)=O)c2ccccc12`, the growth was -53.2% (active).

Consider `C1Cc2onc(-c3noc4c3CCC4)c2C1`, for which the growth was 110% (inactive).

`Cc1cc(NS(=O)(=O)c2ccc(NC(=O)COc3ccc(-c4cc5ccccc5[nH]4)cc3)cc2)no1`: the growth was -0.467% (active).

As for `COc1cc(C2C=C(C)N=C3SC=C(C)N32)cc(OC)c1OC` (configuration not stated), the growth was -74.2% (active).

As to `Cn1ccc(=O)c(C(=O)Nc2nsc3ccc([N+](=O)[O-])cc23)c1`, the growth is 87.1% (inactive).

With `O=C(Nc1nc(-c2ccc(Cl)cc2)cs1)c1cc(O)c(O)c(O)c1`, the growth was 55.8% (inactive).

As to `O=C(/C=C/c1ccc(Cl)c(Cl)c1)Nc1ncc(Cc2ccc(Cl)c(Cl)c2)s1`, the growth was 68.5% (inactive).

Take `O=Nc1ccc(O)cc1`: the growth was 78.3% (inactive) and 93.9% (inactive).

Turning to `COc1ccccc1/C=C\C(=O)c1ccccc1`, the growth was 82.7% (inactive).
